Screening results: PubChem, several laboratories
Vif imaging: HIV Vif self-association inhibitors, primary screen, imaging, HEK293T, single point; inhibition, % at 7.49 µM; HEK293T cells, Vif self-association by quenched fluorescence, 24 h; AID 602346, 2012; 340,000 tested, 0.35% active; in the data active means inhibition above about 50%, passing the limit was not always enough; inconclusive means no clear call, values can overlap the other calls; inactive means below about 31%
GRIN3A LBD mod: binders of NR3A ligand-binding domain, primary screen, biophysical, differential scanning fluorimetry, uHTS; Glutamate receptor ionotropic, NMDA 3A (GRIN3A) ligand-binding domain; NR3A LBD differential scanning fluorimetry, Tm shift; 0% = protein alone, 100% = glycine-bound protein; Tm shift relative to glycine control, % at 25 µM; 340,000 tested, 2.5% active;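 active means melting temperature shift of at least 10% of the positive control shift, at one fixed dose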
SMARCA2 act: SMARCA2 (BRM) function activators, primary screen, cell-based, luminescence, high throughput. MG213 cells, MMTV-luciferase reporter, dexamethasone, overnight. activation, % at 9.1 µM. 370,000 tested, 1% active. AID 652017, 2013; in the data active means activation above about 7.8%;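 further: 0% = vehicle wells and 100% = reference activator wells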
esBAF inh: Bmi1 luciferase reporter increase in mESCs, primary screen, esBAF inhibitor project, mouse ES cells, Bmi1 luciferase knock-in, single point; 24 h; 100% = twice the neutral-well signal; reporter increase, % at 12.5 µM; 350,000 tested, 2% active; AID 602393, 2012; in the data active means activation above about 40%; inconclusive means no clear call, values can overlap the other calls;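 further: 0% = median of the plate's neutral control wells and 100% = double that signal; a rise in the Bmi1 reporter signal indicates esBAF inhibition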
NadD inh: inhibitors of S. aureus NadD, primary screen, biochemical, colorimetric, uHTS; Nicotinate-nucleotide adenylyltransferase NadD (Staphylococcus aureus N315); purified NadD enzyme, colorimetric absorbance read-out; inhibition, % at 20 µM; 360,000 tested, 0.78% active; AID 602399, 2012; in the data active means inhibition above about 26%
SKN-1 block: suppressors of acrylamide-induced Pgst-4::GFP reporter in worms, primary screen, SKN-1 inhibitor project, whole organism, uHTS, GFP/RFP fluorescence ratio, strain VP596. inhibition, % at 21.8 µM. C. elegans VP596 Pgst-4::GFP/RFP ratio, 24 h. 360,000 tested, 0.49% active;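 active means interference check ratio from 0.5 to 1.5 plus GFP to RFP signal ratio inhibition reaching or exceeding a fixed threshold, cut at about 30% in these data, passing the limit was not always enough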
Active calls of the source: *; ? = inconclusive; nt = no result shown. The list is not random: actives were taken first. Their share in the collection is about 5.2%.

SMILES	Vif imaging	GRIN3A LBD mod	SMARCA2 act	esBAF inh	NadD inh	SKN-1 block
O=C(O)COc1ccccc1C(Nc1cccnc1)c1cc(Cl)c2cccnc2c1O (stereo not given)	0	1	nt	nt	37*	17
O=C(Nc1nc2ccccc2s1)Nc1ccc(F)cc1F	-5	-3	6	22	-4	10
Cc1cc(C(=O)NCc2ccco2)on1	nt	-1	5	1	5	-4
CCc1nc2c(OCc3ccc(C(F)(F)F)cc3)cccn2c1N(C)C(=O)c1ccncc1	0	nt	5	-4	-3	54*
C[C@@H]1CN([C@@H](C)CO)C(=O)c2cc(C#C[C@@H](C)O)cnc2O[C@@H]1CN(C)Cc1ccccn1	nt	nt	nt	-2	nt	nt
CN1C[C@@H]2[C@H](c3ccccc31)[C@H](CO)N2C(=O)Nc1ccccc1Cl	nt	nt	nt	1	nt	nt
CCn1cc(CN2CCCC(C(=O)Nc3cccc(-c4cc5ccccc5[nH]4)c3)C2)c(C)n1 (stereo not given)	53*	-2	-3	0	-2	-8
COc1cccc(-c2ccc3c(c2)[C@H]2[C@H](CCN2C(=O)C2CCOCC2)[C@H](CO)N3)c1	nt	nt	nt	2	nt	nt
O=C(CSc1ccc2c(c1)OCCO2)Nc1ccc2c(c1)OCO2	6	1	nt	16	-5	8
O=C(C[C@@H]1CC[C@@H]2[C@H](COC[C@@H](O)CN2C(=O)Nc2ccc(Cl)cc2)O1)NCCc1ccncc1	nt	nt	nt	23	nt	nt
Cc1ccc(S(=O)(=O)N[C@H]2CC[C@@H](CCn3cc(C4(O)CCCC4)nn3)O[C@@H]2CO)cc1	nt	nt	nt	3	nt	nt
Cc1ccc(/C=N/NC(=O)c2c[nH]c3ccccc23)s1	44	35*	6	59*	1	-1
CCC(=O)N[C@H]1CC[C@H](CCNS(=O)(=O)c2ccc(Cl)cc2)O[C@@H]1CO	nt	nt	nt	-1	nt	nt
C=CC[n+]1ccc(/C=C2\C=Cc3cc(C)ccc3N2CC)c2ccccc21	-27	-6	nt	-58	1	38*
CN(C)c1ccc(-c2nc3ccccn3c2/N=C/c2ccc(Br)cc2)cc1	3	24*	5	nt	2	8
CN(C)S(=O)(=O)c1cccc(C(=O)Nc2ccc(C(=O)Nc3cccc(S(N)(=O)=O)c3)cc2)c1	23	21*	2	7	-2	15
CS(=O)(=O)N1[C@H](CO)[C@H](c2ccccc2)[C@@H]1C#N	nt	nt	nt	2	nt	nt
CO[C@H]1CC[C@H]2CCN(C)C(=O)CCCN(C)C(=O)c3cc(C#N)ccc3OC[C@@H]1O2	nt	nt	nt	-1	nt	nt
N#C/C(=N\Nc1ccc(Cl)cc1)C(N)=S	-17	-1	-3	26	-4	39*
Cc1cc(C)c(C#N)c(SCC2COc3ccccc3O2)n1 (stereo not given)	-11	-3	-2	2	5	-3
O=C(C[C@H]1C=C[C@@H](NC(=O)c2ccc(F)cc2)[C@@H](CO)O1)NCc1ccncn1	nt	nt	nt	2	nt	nt
Cc1ccc2scc(CN3CCCC3)c2c1	-9	0	-2	nt	-8	10
COc1cc(/C=C2\SC(=Nc3ccccc3)NC2=O)cc(Cl)c1O	7	12*	4	-3	14	1
COc1ccc(/C=N/NC(=O)c2nnn(-c3nonc3N)c2CN(C)c2ccccc2)cc1	0	24*	-2	7	3	1
C[C@@H]1CN([C@H](C)CO)C(=O)c2cccc(NC(=O)Nc3ccc(F)cc3)c2O[C@H]1CN(C)C(=O)Nc1ccc2c(c1)OCO2	nt	nt	nt	32	nt	nt
SMILES	Vif imaging	GRIN3A LBD mod	SMARCA2 act	esBAF inh	NadD inh	SKN-1 block
Cc1ccc(C(=O)CSc2nsc(C)c2C#N)cc1	1	15*	6	nt	-10	-2
C[C@@H]1CCCCO[C@H](CN(C)C(=O)Nc2ccccc2)[C@@H](C)CN([C@H](C)CO)C(=O)c2cc(NS(=O)(=O)c3ccccc3)ccc2O1	nt	nt	nt	-4	nt	nt
CCOC(=O)c1c(NC(=O)CSc2n[nH]c(-c3ccco3)n2)sc(C)c1C	-29	-10	-3	1	8	-3
COC(=O)c1ccc(NC(=O)C(=O)N2CCN(C(=S)NCCc3ccccc3)CC2)cc1	2	15*	-3	nt	-3	4
CCCCNC(=O)C1C(c2ccccc2)=Nc2ccccc2N1C(=O)c1ccc2c(c1)OCO2 (stereo not given)	nt	nt	-2	nt	nt	12
O=C(C[C@H]1CC[C@H](NC(=O)c2cnccn2)[C@H](CO)O1)NCc1ccccc1F	nt	nt	nt	-5	nt	nt
CCCS(=O)(=O)NC(=O)C1(C)CCCN(C(=O)c2nc(C)oc2C)C1 (stereo not given)	nt	nt	nt	-2	-9	16
Cc1ccc(S(=O)(=O)Nc2ccc3c(c2)CC(=O)N([C@@H](C)CO)C[C@H](C)[C@H](CN(C)C(=O)Nc2cccc4ccccc24)O3)cc1	nt	nt	nt	-5	nt	nt
O=C(N/N=C/c1ccc(Cl)cc1)c1ccc2nc[nH]c2c1	4	nt	2	12	-10	8
C[C@@H]1CN([C@@H](C)CO)C(=O)c2cc(NC(=O)c3ccncc3)ccc2O[C@@H]1CN(C)Cc1ccc(Oc2ccccc2)cc1	nt	nt	nt	-4	nt	nt
COc1ccc(-c2ccc(/C=C3/C(=N)N4C(C)=CSC4=NC3=O)o2)c([N+](=O)[O-])c1	1	-22	5	nt	12	43*
O=C(NCCc1c[nH]c2ccccc12)Nc1cccc2ccccc12	4	18*	-3	0	6	10
O=C(Nc1ccc2c(c1)OCO2)c1csc(COCCO)n1	nt	nt	nt	19	0	-2
O=C(Cc1ccc(S(=O)(=O)N2CCOCC2)s1)Nc1cc(C(F)(F)F)cc(C(F)(F)F)c1	-3	17*	0	-15	-8	-9
CCOc1ccccc1-c1nc2c(s1)CCc1onc(-c3ccc(OC)cc3)c1-2	11	17*	-1	-1	-3	-9
NC(=O)c1ccsc1NC(=O)COC(=O)c1ccc([N+](=O)[O-])o1	-4	12*	3	-8	1	-7
Cc1onc(-c2ccccc2)c1CNC(=O)Nc1ccc(C(F)(F)F)cc1	0	11*	-6	nt	-11	-11
C[C@@H]1CN([C@@H](C)CO)C(=O)c2cc(NS(=O)(=O)c3ccccc3)ccc2O[C@@H]1CN(C)S(=O)(=O)c1ccc(F)cc1	nt	nt	nt	9	nt	nt
Fc1ccc(NC(=S)N/N=C/c2cccc(Br)c2)c(F)c1	-2	32*	1	31	2	-20
CC(C)CN1C(=S)SC(C)(C)C1n1oc(=O)n(-c2ccc(Cl)cc2)c1=O (stereo not given)	2	11*	nt	nt	-6	-11
CC(C)CC1NC(=O)N(CC(=O)Nc2ccc(-c3ccccc3)cc2)C1=O (stereo not given)	6	13*	-2	13	-7	8
